Measurements published in PubChem BioAssay.
For part of these data: Potency and affinity values are given separately. Inconclusive results are not listed. This is one part of the list. Calls of active or inactive are those of the source. Unless noted, the rule behind the calls is not given here.

Experiments:
[1] = IOSE-T80 viability loss, PAX8-independent line – cell-based, cherry-pick, selectivity assay for PAX8 inhibitor project, dose response (AID 687032;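 active = fitted half-maximal concentration for viability loss no higher than twice the top valid dose, in every repeat run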;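 note: cells exposed to compound for 96 h before reading; 0% = neutral control wells and -100% = 2 µM mitoxantrone kill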)
[2] = CMV-driven luciferase expression suppression in HEK293 – cell-based, luminescence, dry powder, counter-screen for Pax8 inhibitor project, dose response (AID 743020;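 active = signal-lowering compounds whose fitted half-maximal concentration is at or below twice the top tested dose in every run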;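 note: HEK293 cells stably expressing the CMV luciferase reporter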)
[3] = general cell-killing toxicity readout – plate reader, dry powder samples, cytotoxicity control for PAX8 inhibitor project, dose response (AID 743021)
[4] = IGROV1 cell killing – plate reader, dry powder samples, PAX8 inhibitor project, dose response (AID 743043);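 note: more negative means fewer viable cells or more cytotoxicity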
[5] = OVCAR-3 cell viability loss – plate reader, dry powder samples, PAX8 inhibitor project, dose response (AID 743044); settings: max activity: at 35 µM, active compounds read low unless noted
[6] = toxicity toward immortalized ovarian surface epithelium – cell-based, plate reader, dry powder samples, cytotoxicity control for PAX8 inhibitor project, dose response (AID 743045);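 note: 0% = neutral control median and -100% = positive control median; more negative values mean more cell killing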
[7] = A2780 cell killing – plate reader, dry powder samples, cytotoxicity control, dose response (AID 743046);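 note: 0% = neutral control wells and -100% = cytotoxic reference compound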
[8] = OVCAR8 cell viability loss – plate reader, dry powder samples, PAX8 project, dose response (AID 743197)
[9] = RMG-1 ovarian cancer cell viability loss – cherry-pick, dose response (AID 687029;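 active = signal drop whose fitted half-maximal concentration is at most twice the top valid dose, in every test run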;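 note: cells exposed to compound for 96 hours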)
[10] = small-molecule DNA binding by polarization – biochemical, fluorescence polarization, cherry-pick, counter-screen for EWS/Fli inhibitor project, dose response (AID 720586;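 active = fitted curve reaches a 35% signal fall AC35 below twice the sample's top valid tested dose, actives reach about 48 µM in these data; inactive = the rest, including activity in the rising direction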;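 note: 0% = neutral control median and -100% = 10 µM mitoxantrone control median; lower polarization ratio signals compound binding to DNA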)
[11] = toxicity toward HepG2 liver cells – cell-based, plate reader, cherry-pick, antagonist series, cytotoxicity control, dose response (AID 743416);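 note: 0% = neutral control wells and -100% = positive control wells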

O=C(C1CCC1)N1CCCCN2[C@H](CO)[C@H](c3ccc(-c4cccc(F)c4)cc3)[C@H]2C1
inactive: outcome [1] | outcome [2] | outcome [3] | outcome [4] | max activity [5] 7.58% [at 0.26 µM, active compounds read low] | outcome [6] | outcome [7] | outcome [8]

C[C@@H]1CN([C@H](C)CO)C(=O)c2cc(NC(=O)Cc3ccccc3)ccc2O[C@@H](C)CCCCO[C@H]1CN(C)Cc1ccc(C(F)(F)F)cc1
inactive: outcome [1] | outcome [2] | outcome [3] | outcome [4] | outcome [6] | outcome [7]

COc1ccc(S(=O)(=O)Nc2ccc3c(c2)C(=O)N([C@H](C)CO)C[C@H](C)[C@H](CN(C)S(=O)(=O)c2ccc(F)cc2)OCCCC[C@H](C)O3)cc1
inactive: outcome [9] | outcome [3] | outcome [4] | max activity [5] -7.5% | outcome [6] | outcome [7] | outcome [8]

C[C@@H]1CCCCO[C@@H](CN(C)Cc2ccncc2)[C@H](C)CN([C@@H](C)CO)C(=O)c2cc(NC(=O)Nc3ccc(C(F)(F)F)cc3)ccc2O1
inactive: outcome [1] | outcome [2] | outcome [3] | outcome [4] | outcome [6] | outcome [7]

C[C@H]1CN([C@@H](C)CO)S(=O)(=O)c2ccc(C#Cc3ccncc3)cc2O[C@@H]1CN(C)C(=O)Nc1ccc2c(c1)OCO2
inactive: outcome [1] | AC35 [10] | outcome [2] | outcome [3]

CCOc1ccc(C2=Nn3c(nnc3-c3ccccc3OC)SC2)cc1
inactive: outcome [1] | outcome [2]

Cn1nnnc1Sc1ncnc2scc(-c3ccsc3)c12
inactive: outcome [9] | outcome [3]

CCN(CC)CCCNc1nc2ccccc2c2[nH]c3ccc(OC)cc3c12
inactive: outcome [9] | outcome [3]

O=C(CN1C(=O)c2ccccc2S1(=O)=O)c1ccc(Cl)cc1Cl
inactive: outcome [9] | outcome [3] | outcome [4] | outcome [5] | outcome [6] | outcome [7]

C[C@@H]1CCCCO[C@H](CN(C)C(=O)c2ccccc2)[C@H](C)CN([C@@H](C)CO)C(=O)c2cc(NC(=O)Nc3ccc(C(F)(F)F)cc3)ccc2O1
inactive: outcome [1] | outcome [2] | outcome [3] | outcome [4] | outcome [6]

COc1cc(/C=C/C(=O)N2CCC=CC2=O)cc(OC)c1OC
inactive: outcome [1] | outcome [2] | outcome [3]

C[C@@H]1CCCCO[C@H](CN(C)C(=O)Cc2ccccc2)[C@@H](C)CN([C@@H](C)CO)C(=O)c2cc(NS(=O)(=O)c3ccc(Cl)cc3)ccc2O1
inactive: outcome [9] | outcome [3] | outcome [4] | outcome [6]

COc1ccccc1C#Cc1ccc([C@H]2[C@H](C#N)N(C(=O)C3CCCC3)[C@H]2CO)cc1
inactive: outcome [9] | outcome [7] | outcome [11]

COc1cccc(-c2ccc3c(c2)[C@@H]2[C@@H](CCN2S(=O)(=O)c2ccccc2C)[C@H](CO)N3C)c1
inactive: outcome [1] | outcome [2] | outcome [3] | outcome [4] | max activity [5] -25.8% [at 30 µM, active compounds read low] | outcome [6] | outcome [7] | outcome [8]

C[C@H]1CCCCO[C@@H](CN(C)Cc2ccncc2)[C@@H](C)CN([C@@H](C)CO)C(=O)c2cc(NC(=O)Nc3ccc(C(F)(F)F)cc3)ccc2O1
inactive: outcome [1] | outcome [2] | outcome [3] | outcome [4] | max activity [5] -18.9% [at 16 µM, active compounds read low] | outcome [6] | outcome [7]

CC(C)(C)c1nnc(NC(=O)CCS(=O)(=O)c2ccccc2)s1
inactive: outcome [9] | outcome [3] | outcome [6] | outcome [7]

O=S(=O)(c1ccccc1F)N1CC[C@@H]2[C@H](CO)Nc3ccc(C4=CCCCC4)cc3[C@@H]21
inactive: outcome [1] | outcome [2] | outcome [3] | outcome [4] | max activity [5] 8.04% | outcome [6] | outcome [7] | outcome [8]

C[C@@H]1CN([C@@H](C)CO)C(=O)c2cc(NC(=O)CCC(F)(F)F)ccc2O[C@@H](C)CCCCO[C@H]1CN(C)Cc1ccc(C(F)(F)F)cc1
inactive: outcome [9] | outcome [3] | outcome [6] | outcome [7]

C[C@@H]1CCCCO[C@H](CN(C)Cc2ccc(C(F)(F)F)cc2)[C@@H](C)CN([C@@H](C)CO)C(=O)c2cc(NC(=O)c3ccccc3)ccc2O1
inactive: outcome [9] | outcome [6] | outcome [7]

COc1ccccc1NC(=O)N1CCCCN2[C@H](C1)[C@@H](c1ccc(-c3cccc(C#N)c3)cc1)[C@@H]2CO
inactive: outcome [1] | outcome [2] | outcome [3] | outcome [4] | outcome [6] | outcome [7]

C[C@H](CO)N1C[C@H](C)[C@@H](CN(C)S(=O)(=O)c2ccc(Cl)cc2)OCCCC[C@H](C)Oc2ccc(NS(=O)(=O)c3ccc(F)cc3)cc2C1=O
inactive: outcome [1] | outcome [2] | outcome [3] | outcome [4] | outcome [6] | outcome [8]

CS(=O)(=O)Nc1ccc2c(c1)[C@@H]1C[C@@H](CC(=O)NCc3ccc(-c4ccccc4)cc3)O[C@@H](CO)[C@@H]1O2
inactive: outcome [1] | outcome [2]

COc1ccc(C#Cc2ccc([C@H]3[C@@H](CO)N4CCCCN(C(=O)Nc5ccccc5)C[C@H]34)cc2)cc1
inactive: outcome [1] | outcome [2] | outcome [3] | outcome [4] | outcome [6] | outcome [7] | outcome [8]

C[C@H](CO)N1C[C@H](C)[C@H](CN(C)CC2CCCCC2)OCCCC[C@H](C)Oc2ccc(NC(=O)Nc3ccccc3)cc2C1=O
inactive: outcome [9] | outcome [3] | outcome [6] | outcome [7] | outcome [8]

C[C@@H]1CN([C@@H](C)CO)C(=O)c2cc(N(C)C)ccc2O[C@@H](C)CCCCO[C@H]1CN(C)S(=O)(=O)c1ccc(F)cc1
inactive: outcome [1] | outcome [2] | outcome [3] | outcome [4] | max activity [5] 16.1% [at 0.26 µM, active compounds read low] | outcome [6] | outcome [7] | outcome [8]

C=C(C)c1cccc(C(C)(C)NC(=O)N2CCN(c3ccccc3OC)CC2)c1
inactive: outcome [1] | outcome [2] | outcome [3]

Cc1ccc(S(=O)(=O)N(C)C[C@@H]2Oc3ccc(NC(=O)Nc4ccc(C(F)(F)F)cc4)cc3CC(=O)N([C@@H](C)CO)C[C@@H]2C)cc1
inactive: outcome [1] | outcome [2] | outcome [3]

Oc1ccc(C[C@H]2CNC(=S)N2CC2CCCN2C[C@H](Cc2ccc(O)cc2)N2C[C@H](Cc3ccccc3)N(CC3CCCCCC3)C2=S)cc1 (some centres undefined)
inactive: outcome [1] | outcome [2] | outcome [3]

COc1ccc(/C=C2\SC(=S)N(CCCC(=O)NC3CCCC3)C2=O)cc1OC
inactive: AC35 [10]

C[C@H](CO)N1C[C@H](C)[C@H](CN(C)Cc2ccc(C(F)(F)F)cc2)Oc2ccc(NC(=O)CCCCCC(=O)Nc3ccccc3N)cc2CC1=O
inactive: AC35 [10]

COc1cc(-c2cnc3c(NC=O)cc(-c4cccc(NC(C)=O)c4)cn23)cc(OC)c1OC
inactive: outcome [1] | outcome [3]

COc1ccccc1C#Cc1ccc2c(c1)O[C@@H](CN(C)Cc1ccncc1)[C@H](C)CN([C@@H](C)CO)S2(=O)=O
inactive: outcome [1] | outcome [2] | outcome [4] | max activity [5] 20.3% [at 8 µM, active compounds read low] | outcome [6] | outcome [7]

C[C@@H]1CN([C@H](C)CO)C(=O)c2cc(NC(=O)Nc3ccccc3)ccc2O[C@@H](C)CCCCO[C@@H]1CN(C)Cc1ccc(Cl)c(Cl)c1
inactive: outcome [1] | outcome [4]

Cc1noc(C)c1NC(=O)Nc1ccc2c(c1)CC(=O)N([C@@H](C)CO)C[C@@H](C)[C@@H](CN(C)Cc1ccc(Cl)c(Cl)c1)O2
inactive: AC35 [10]

C[C@@H]1CCCCO[C@H](CN(C)Cc2ccc(Cl)c(Cl)c2)[C@@H](C)CN([C@@H](C)CO)C(=O)c2cc(NC(=O)Nc3ccccc3)ccc2O1
inactive: outcome [1] | outcome [3] | outcome [4] | max activity [5] 15.8% [at 0.26 µM, active compounds read low] | outcome [6] | outcome [7] | outcome [8]

C[C@@H]1CN([C@H](C)CO)C(=O)c2cc(NC(=O)Nc3ccc(F)cc3)ccc2O[C@@H](C)CCCCO[C@@H]1CN(C)Cc1ccc(C(F)(F)F)cc1
inactive: outcome [1] | outcome [3] | outcome [4] | outcome [6] | outcome [7]

C[C@@H]1CN([C@H](C)CO)C(=O)c2cc(NC(=O)Nc3ccc(F)cc3)ccc2O[C@@H](C)CCCCO[C@H]1CN(C)Cc1ccc(C(F)(F)F)cc1
inactive: outcome [1] | outcome [3] | outcome [4] | outcome [6] | outcome [7] | outcome [8]

C[C@@H]1CN([C@H](C)CO)C(=O)c2cc(NC(=O)Nc3ccccc3)ccc2O[C@@H](C)CCCCO[C@H]1CN(C)Cc1ccc(C(F)(F)F)cc1
inactive: outcome [1] | outcome [2] | outcome [3] | outcome [7] | outcome [8]

O=C(Nc1ccc(F)cc1)N1CC(=O)N2[C@@H](CO)[C@H](c3ccc(-c4ccc(F)cc4)cc3)[C@@H]2C1
inactive: outcome [1] | outcome [3] | outcome [4] | outcome [7]

C[C@@H]1CCCCO[C@H](CN(C)Cc2ccc(C(F)(F)F)cc2)[C@@H](C)CN([C@@H](C)CO)C(=O)c2cc(NC(=O)Nc3ccc(F)cc3)ccc2O1
inactive: outcome [1] | outcome [3] | outcome [6]

C[C@@H]1CN([C@H](C)CO)C(=O)c2cc(NS(=O)(=O)c3ccc(F)cc3)ccc2O[C@@H](C)CCCCO[C@@H]1CN(C)Cc1ccccc1
inactive: outcome [1] | outcome [2] | outcome [4] | outcome [6] | outcome [7]

C[C@@H]1CCCCO[C@H](CN(C)Cc2ccc(C(F)(F)F)cc2)[C@@H](C)CN([C@@H](C)CO)C(=O)c2cc(NC(=O)Cc3ccccc3)ccc2O1
inactive: outcome [1] | outcome [2] | outcome [3] | outcome [6] | outcome [7] | outcome [8]
